# Assay results published in PubChem BioAssay (NCATS).
# Inconclusive results are not listed. Entries that show only a call come without a potency. Unmarked numbers belong to inactive results. Calls of active or inactive are those of the source. The call rests on the fitted dose curve; in most records, active means well fitted cell-killing curve with a large enough effect; inconclusive means small, poorly fitted or top-dose-only effect, or effect the other way; inactive means flat fitted curve, though single readings scatter.
# Tested on: C33A
# Test: Primary qHTS to identify gynecologic anti-cancer compounds using libraries of approved drugs and bioactive compounds (AID 1345084); further: nearly all actives have a fitted effect of over 55% in size
# Settings: Gynecologic cancer cell panel viability, ATPlite luminescence, 48 h; series mostly up to 57.5 µM
# In short: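 48 h compound exposure at 37 C, 5% CO2; five-point qHTS. ATPlite luminescence readout of cell ATP.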
SMILES,Potency,"activity change, negative = cytotoxicity"
COC(=O)C12C(=O)C(C)=C(O)C1(C)C(C)=CC1C34CCC(OC3=O)C(C)(C)C4CCC12C (centres undefined),inactive,
CC(C)=CCCC1(C)Oc2cc3c(c4c2C2C(O4)C(C)(O)CCC21)CN(C(CCC(=O)O)C(=O)O)C3=O (centres undefined),inactive,
Cc1cc(Nc2ncc(Cl)c(Nc3ccccc3S(=O)(=O)C(C)C)n2)c(OC(C)C)cc1C1CCNCC1,inactive,
CC(=O)OC1C(O)CC(O[C@@H]2O[C@H](CO)[C@@H](O)[C@H](O)[C@H]2O)C2CCC3C(=O)OC(c4ccoc4)CC3(C)C21 (some centres undefined),inactive,
NC(=O)c1ccc(OCC2NC(=O)C3CCCN3C2=O)cc1 (centres undefined),inactive,
COc1cc(COC2OC(CO)C(O)C(O)C2O)cc(OC)c1O (centres undefined),inactive,
C[C@@H]1O[C@@H](O[C@H]2[C@H](OC(=O)C34CCC5(C)C(=CCC6C7(C)CC(O)C(O[C@@H]8O[C@H](C(=O)O)[C@@H](O)[C@H](O)[C@H]8O)C(C)(C(=O)O)C7CCC65C)C3CC(C)(C)CC4O)O[C@H](C)[C@@H](O)[C@@H]2O)[C@H](O)[C@@H](O[C@@H]2OC[C@](O)(CO)[C@H]2O[C@@H]2O[C@H](CO)[C@@H](O)[C@H](O)[C@H]2O)[C@H]1O (some centres undefined),,-3.41% [at 6.55 µM]
CCC(C)C(=O)O[C@@H]1[C@@H](O)[C@@H](O[C@H]2O[C@H](CO)[C@@H](O)[C@H](O)[C@H]2O)O[C@H](CO)[C@H]1O (some centres undefined),inactive,
CC1(C)CC[C@]2(C(=O)O[C@@H]3O[C@H](CO)[C@@H](O)[C@H](O)[C@H]3O)CC[C@]3(C)C(=CCC4[C@@]5(C)C[C@@H](O)[C@H](O)C(CO)(CO)C5CC[C@]43C)C2[C@@H]1O (some centres undefined),inactive,
O=C(O)CCc1cccc(O[C@@H]2O[C@H](CO)[C@@H](O)[C@H](O)[C@H]2O)c1O,inactive,
CC(C)C1=CC2=CCC3[C@](C)(CCC[C@@]3(C)C(=O)O)C2CC1O (some centres undefined),inactive,
CC1OC(O[C@H]2[C@@H](O)C[C@@]3(C)C([C@H](O)C[C@]4(C)C3CC=C3C5CC(C)(C)CC[C@]5(C(=O)OC5OC(CO)C(O)C(O)C5OC5OCC(OC6OCC(OC7OCC(O)C(O)C7O)C(O)C6O)C(OC6OCC(O)(CO)C6O)C5O)CC[C@]34C)[C@]2(C)CO)C(O)C(O)C1O (some centres undefined),,4.56% [at 6.55 µM]
C=C1C(=O)OC2CC(C)=C(C(C)CCCO[C@@H]3O[C@H](CO)[C@@H](O)[C@H](O)[C@H]3O)C(O)C12 (some centres undefined),inactive,
CC(=O)OCC(=O)O[C@@H]1[C@H]2[C@@H](OC(=O)c3ccccc3)[C@@H](C)C[C@]2(O)[C@H](OC(C)=O)C2(C)[C@H]3CC(C)(C)C(=O)[C@@H]3CC1(OC(C)=O)[C@@H]2OC(C)=O (some centres undefined),inactive,
CC(CCC1(O)OC2CC3C4CCC5CC(O[C@@H]6O[C@H](CO)[C@@H](O)[C@H](O)[C@H]6O[C@@H]6OC[C@@H](O)[C@H](O)[C@H]6O)C(O)CC5(C)C4CCC3(C)C2C1C)CO[C@@H]1O[C@H](CO)[C@@H](O)[C@H](O)[C@H]1O (some centres undefined),,4.8% [at 11.6 µM]
CC1[C@@H](O)[C@@H](O)C2[C@]3(C)C(C[C@H]4OC(=O)[C@H](O)[C@]1(O)[C@@]24C)C(C)(O)C[C@H](O)[C@H]3O (some centres undefined),inactive,
C=C[C@@]1(C)CC(=O)C2[C@](C)(O1)[C@@H](OC(C)=O)[C@@H](O)[C@H]1C(C)(C)CCC[C@]21C (some centres undefined),,11.6% [at 11.6 µM]
CCS(=O)(=O)N1CCC([C@@H](C)n2c(C)c(C(=O)NCc3c(OC)cc(C)[nH]c3=O)c3ccccc32)CC1,inactive,
COc1cc(/C=C/C(=O)OC(C)(C)C(OC2OC(CO)C(O)C(O)C2O)C(=O)OCc2ccc(OC3OC(CO)C(O)C(O)C3O)cc2)ccc1O (centres undefined),inactive,
C=C1CCC2C(C)(COC3OC(COC(=O)CC(=O)O)C(O)C(O)C3O)CCCC2(C)C1CCC1=CCOC1=O (centres undefined),inactive,

SMILES,Potency,"activity change, negative = cytotoxicity"
CC(C)=CC/C=C(/C)[C@H]1CC[C@]2(C)[C@@H]1[C@H](O)CC1[C@@]3(C)CC[C@H](O)C(C)(C)[C@@H]3[C@@H](O[C@@H]3O[C@H](CO)[C@@H](O)[C@H](O)[C@H]3O[C@@H]3O[C@@H](C)[C@H](O)[C@@H](O)[C@H]3O)C[C@]12C (some centres undefined),inactive,
CCOC(=O)c1ccc(N(C)c2csc(-c3ccccc3)n2)cc1,inactive,
COCC(=O)N1CCc2cc(-c3csc(NC(=O)c4cc(OC)cc(OC)c4)n3)ccc21,inactive,
O=C(O)c1cc(O)c2cccc(O)c2c1O[C@@H]1O[C@H](CO)[C@@H](O)[C@H](O)[C@H]1O,inactive,
CNC(=O)O[C@H]1COc2ccc(N3CCN(C4COC4)CC3)cc2[C@@H]1NC(=O)c1ccc(F)cc1,inactive,
COC(=O)[C@@]1(O)C=CC[C@@H]2[C@@]3(C)C[C@@H](c4ccoc4)OC(=O)[C@H]3CC[C@]21C,inactive,
CC1(C)OC(=O)C(OCC2CC2)=C1c1ccc(S(C)(=O)=O)cc1,inactive,
CC1(O)CCC2C(C(=O)O)=COC(OC3OC(CO)C(O)C(O)C3OC(=O)/C=C/c3ccc(O)cc3)C21 (centres undefined),inactive,
CC(=O)O[C@@H]1[C@H](O[C@@H]2O[C@H](CO)[C@@H](O)[C@H](O)[C@H]2O)[C@@H](O[C@@H]2O[C@@H](C)[C@H](O)[C@@H](O[C@@H]3O[C@H](CO)[C@@H](O)[C@H](O)[C@H]3O)[C@H]2O)[C@H](OC(=O)C23CCC4(C)C(=CCC5C6(C)CC(O)C(O[C@@H]7O[C@H](C(=O)O)[C@@H](O)[C@H](O)[C@H]7O)C(C)(C(=O)O)C6CCC54C)C2CC(C)(C)CC3O)O[C@@H]1C (some centres undefined),,3.56% [at 6.55 µM]
CNC(=O)Nc1ccc(OC)c(NC(=O)NC(=O)c2cc(F)c(F)cc2Cl)c1,inactive,
C=CC(C)(O)CC/C=C(/C)C(=O)OC1C(OC2OCC(OC3OC(CO)C(O)C(O)C3O)C(OC3OCC(O)C(OC4OC(C)C(O)C(O)C4O)C3O)C2O)COC(OC(=O)C23CCC(C)(C)CC2C2=CCC4C5(C)CCC(OC6OC(CO)C(OC7OC(CO)C(O)C(OC8OCC(O)C(O)C8O)C7O)C(O)C6O)C(C)(C)C5CCC4(C)C2(C)CC3O)C1O (centres undefined),,1.13% [at 6.55 µM]
Nc1nonc1C(=Nc1ccc(F)c(Cl)c1)NO,inactive,
C=C(C(=O)OC)C1CCC2(C)C(O[C@@H]3O[C@H](CO)[C@@H](O)[C@H](O)[C@H]3O)CC(=O)C(C)C2C1O (some centres undefined),inactive,
COC(=O)[C@@H]1C2CC3c4[nH]c5ccccc5c4CCN3CC2CC[C@@H]1O (some centres undefined),inactive,
COc1cc(C[C@H]2COC(=O)[C@@H]2Cc2ccc(O)c(OC)c2)ccc1O,inactive,
CC(C)=CCc1ccc(Oc2c(O)cc(C)cc2CO)c(C(=O)O)c1O,inactive,
C[C@@H]1O[C@@H](O[C@@H]2[C@@H](O)[C@H](O[C@@H]3[C@@H](O)[C@@H](O)[C@H](O[C@H]4[C@H](OC(=O)[C@]56CCC(C)(C)C[C@H]5C5=CCC7[C@@]8(C)C[C@H](O)[C@H](O[C@@H]9O[C@H](C(=O)O)[C@@H](O)[C@H](O)[C@H]9O)[C@@](C)(CO)C8[C@H](O)C[C@@]7(C)[C@]5(C)CC6)OC[C@H](O)[C@@H]4O)O[C@H]3C)OC[C@H]2O)[C@H](O)[C@H](O)[C@H]1O (some centres undefined),,-3.84% [at 6.55 µM]
CC(=O)OC(CSC1CCC(=O)OC(C)CCC(=O)C1)C(=O)O (centres undefined),inactive,
CCC(NC(=O)CC(NC(=O)C(CO)NC(=O)C(CC)NC(=O)c1ccc[nH]1)c1ccccc1)C(=O)O (centres undefined),inactive,
